Experimental findings from PubChem BioAssay (Tox21) are described below.

Records with an inconclusive call do not appear. A call without a number means that no potency is given here. Active and inactive are the calls of the source. Unless noted, calls follow the shape of the dose curve; as a rule, active = well fitted cell-killing curve with a large enough effect in the repeat runs; inconclusive = weak or mixed curves; inactive = no such curve, though single readings can be large or run the other way.

Chain of Peroxisome proliferator-activated receptor delta (Homo sapiens) (Q03181 whole entry, looked up): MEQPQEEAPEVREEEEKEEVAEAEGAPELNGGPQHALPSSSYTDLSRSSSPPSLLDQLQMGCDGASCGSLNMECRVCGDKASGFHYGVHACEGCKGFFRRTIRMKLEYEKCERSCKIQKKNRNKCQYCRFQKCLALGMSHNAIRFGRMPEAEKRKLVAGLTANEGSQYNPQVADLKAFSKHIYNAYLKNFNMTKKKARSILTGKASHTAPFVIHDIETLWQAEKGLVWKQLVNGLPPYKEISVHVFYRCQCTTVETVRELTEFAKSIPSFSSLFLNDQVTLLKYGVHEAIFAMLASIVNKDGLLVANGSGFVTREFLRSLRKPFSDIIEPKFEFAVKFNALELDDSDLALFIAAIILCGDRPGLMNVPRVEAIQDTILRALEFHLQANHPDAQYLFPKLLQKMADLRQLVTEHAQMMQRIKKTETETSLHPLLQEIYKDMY

The first test deals with Peroxisome proliferator-activated receptor delta (Homo sapiens) (UniProt Q03181). In words: qHTS assay to identify small molecule agonists of the peroxisome proliferator-activated receptor delta (PPARd) signaling pathway (AID 743212; calls by dose curve). The conditions noted are these: HEK293H PPARd-UAS-bla, beta-lactamase FRET ratio, 17 h; series mostly up to 62.6 µM. The method, boiled down:
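GeneBLAzer PPARd UAS-bla HEK293H cells (beta-lactamase reporter under UAS control), plated and rested 5 h at 37 C, then exposed to compounds in DMSO at 37 C; LiveBLAzer B/G FRET substrate added, 2 h room temperature, fluorescence read.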
On the technique in general: qHTS replaces the single test concentration by a dilution series.
For `CC(O)(c1ccc(Cl)cc1)c1ccc(Cl)cc1`, the result was inactive. Same read-out and setting: then `CCCCCCCCCC[N+](C)(CCCCCCCCCC)CCC[Si](OC)(OC)OC`, with “inactive”. With `Cc1ccc(Cl)c(N)c1Cl`, the outcome was inactive. In the case of `CCCCCCCCCCCCCCCCC(C(=O)O)C(O)(CC(=O)O)C(=O)O` (stereo not drawn), the result was inactive. On to `SC1CCCCC1`, for which the outcome was inactive.

Consider `COc1cc([C@@H]2c3cc4c(cc3[C@@H](O[C@@H]3O[C@@H]5CO[C@@H](C)O[C@H]5[C@H](O)[C@H]3O)[C@H]3COC(=O)[C@H]23)OCO4)cc(OC)c1O`, for which the result was inactive. The same measure, in the same setting: then `O=C1CCC/C=C\CCCCCCCCCC1`, with “inactive”.

As for `CCCCCCCCOC(=O)c1cc(O)c(O)c(O)c1`, the outcome was inactive.

Regarding `O=C1OC(O)C(C(Cl)Cl)=C1Cl` (stereo not drawn), the result was inactive. Regarding `CN(C/C=C/c1ccccc1)Cc1cccc2ccccc12`, the result was inactive. Still for that read-out and setting: then `CN1CCN(CCCN2c3ccccc3Sc3ccc(Cl)cc32)CC1`, with “inactive”; and `Oc1ccc(Cl)cc1C1CCCC1`, with “inactive”; and `O=C(N[C@H](CO)[C@H](O)c1ccc([N+](=O)[O-])cc1)C(Cl)Cl`, with “inactive”.

Tested on in a further test: not listed separately
Kind of test: qHTS assay to identify small molecule antagonists of the peroxisome proliferator-activated receptor delta (PPARd) signaling pathway - cell viability counter screen (AID 743213). Also: nearly all actives have a fitted effect of over 50% in size. Also: potency is read from the fitted curve at half-maximal effect. Conditions: PPARd-bla HEK293H viability, CellTiter-Glo luminescence, 17 h; series mostly up to 62 µM. In outline:
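HEK293H cells with the PPARd UAS-bla reporter, co-treated 17 h at 37 C with compounds and L165041 (300 nM final), were lysed with CellTiter-Glo. Luminescence indicated viable cell content.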
With `N#Cc1nc(Cl)c(Cl)c(Cl)c1Cl`, the Potency was 15.5 µM (active).

Turning to `Clc1nc(C(Cl)(Cl)Cl)c(Cl)c(Cl)c1Cl`, the Potency result was “inactive”. With `CN1CCN(CCCN2c3ccccc3Sc3ccc(C(F)(F)F)cc32)CC1`, the Potency was 26.6 µM (active). Still for that read-out and setting: then `CC(O)(c1ccc(Cl)cc1)c1ccc(Cl)cc1`, with “inactive”; and `CCCCCCCCCC[N+](C)(CCCCCCCCCC)CCC[Si](OC)(OC)OC`, with 9.77 µM (active).

Take `CCCCCCCCCCCCCCCCC(C(=O)O)C(O)(CC(=O)O)C(=O)O` (stereo not drawn): the Potency was 18.8 µM (active). On the same count and under the same terms, then `SC1CCCCC1`, with “inactive”; and `COc1cc([C@@H]2c3cc4c(cc3[C@@H](O[C@@H]3O[C@@H]5CO[C@@H](C)O[C@H]5[C@H](O)[C@H]3O)[C@H]3COC(=O)[C@H]23)OCO4)cc(OC)c1O`, with 21.6 µM (active); and `CN1CCN(c2ccccc2/C=C2\SCCN(c3ccc(Cl)c(Cl)c3)C2=O)CC1`, with 24.5 µM (active). On the same count and under the same terms, with `CCCCCCCCOC(=O)c1cc(O)c(O)c(O)c1` the figure was 43.6 µM (active). The same measure, in the same setting: then `CN1CCN(CCCN2c3ccccc3Sc3ccc(Cl)cc32)CC1`, with 26.6 µM (active); and `Oc1ccc(Cl)cc1C1CCCC1`, with “inactive”; and `CC(=O)[C@]1(O)Cc2c(O)c3c(c(O)c2[C@@H](O[C@H]2C[C@H](N)[C@H](O)[C@H](C)O2)C1)C(=O)c1ccccc1C3=O`, with “inactive”. With `COc1c(Br)cc(Br)c(C)c1Br`, the Potency result is “inactive”. On the same count and under the same terms, with `O=C(N[C@H](CO)[C@H](O)c1ccc([N+](=O)[O-])cc1)C(Cl)Cl` the entry was “inactive”.
